How the values were obtained:
Assay type in all cases: functional
[1] = molecular target: Solute carrier family 2, facilitated glucose transporter member 1 (Homo sapiens) (UniProt P11166); experiment: ST_JUDE_LEISH: Cytotoxicity at 2uM final concentration against transgenic Leishmania Mexicana promastigotes LmGLUT1 that are glucose transport deficient and complemented with the human glucose transporter GLUT1. Activity is measured by DNA content using SYBR green in vitro
[2] = molecular target: Hexose transporter 1 (Plasmodium falciparum) (UniProt O97467); experiment: ST_JUDE_LEISH: Cytotoxicity at 2uM final concentration against transgenic Leishmania Mexicana promastigotes LmPfHT that are glucose transport deficient and complemented with the Plasmodium falciparum hexose transporter. Activity is measured by DNA content using SYBR green in vitro
[3] = molecular target: Glucose transporter (Leishmania mexicana) (UniProt O61059); experiment: ST_JUDE_LEISH: Cytotoxicity at 2uM final concentration against transgenic Leishmania Mexicana promastigotes LmGT2 that are glucose transport deficient and complemented with the L. Mexicana glucose transporter 2. Activity is measured by DNA content using SYBR green in vitro

Sequence of Solute carrier family 2, facilitated glucose transporter member 1 (Homo sapiens) (P11166 whole entry): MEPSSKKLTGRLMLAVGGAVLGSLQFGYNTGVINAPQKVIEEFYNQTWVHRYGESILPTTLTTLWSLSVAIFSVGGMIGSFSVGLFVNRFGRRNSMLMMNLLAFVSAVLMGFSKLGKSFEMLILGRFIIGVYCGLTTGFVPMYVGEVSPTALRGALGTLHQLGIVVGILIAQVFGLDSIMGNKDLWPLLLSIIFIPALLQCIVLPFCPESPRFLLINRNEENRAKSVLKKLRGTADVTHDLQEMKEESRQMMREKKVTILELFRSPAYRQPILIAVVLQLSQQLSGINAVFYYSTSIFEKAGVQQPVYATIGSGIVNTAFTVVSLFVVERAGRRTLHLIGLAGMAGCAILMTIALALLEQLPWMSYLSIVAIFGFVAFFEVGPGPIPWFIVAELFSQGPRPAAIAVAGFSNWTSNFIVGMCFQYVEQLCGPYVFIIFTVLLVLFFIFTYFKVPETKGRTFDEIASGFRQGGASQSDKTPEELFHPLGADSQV

Row | SMILES | inhibition [1] | inhibition [2] | inhibition [3]
1 | O=C(Nc1ccc2c(c1)CCN2C1CCN(Cc2ccc(C(F)(F)F)cc2F)C1)c1ccco1 (stereo not given) | 1.38% | 0.47% | 1.6%
2 | CC(C)CNCc1cccc(-c2ccc(CNC3CCN(Cc4ccccc4)CC3)cc2)c1 | 6.62% | 7.43% | 4.78%
3 | NC(=O)c1cccc(Nc2nccc(Nc3ccc4[nH]c(-c5ccccc5)cc4c3)n2)c1 | -0.28% | 0.57% | 1.6%
4 | COc1ccc2nccc([C@@H](O)CN3CCC(NC(=O)c4cc5c(F)cc(F)cc5[nH]4)CC3)c2n1 | 87% | 84.1% | 85.4%
5 | Cc1cc(-c2nc3cc(C(=N)N)ccc3[nH]2)c(C)cc1-c1nc2cc(C(=N)N)ccc2[nH]1 | 4.57% | 3.95% | 0.94%
6 | CC(Cc1ccc(NC(=O)c2ccc(NCCc3ccccc3)cc2)cc1)NCCc1cccc(Cl)c1 (stereo not given) | -0.04% | -0.81% | -1.31%
7 | Fc1ccc2[nH]c(-c3ccc(-c4ccc(CN5CCCCC5)cc4)s3)nc2c1 | 5.07% | 4.14% | 1.79%
8 | Cc1ccc2cc(NC(=O)CCCCCCCON3C(N)=NC(N)=NC34CCCCC4)ccc2n1 | -1.59% | 0.8% | 0.83%
9 | Cc1cc(N2CCN(C3CCCCC3)CC2)nc2cccc(O)c12 | -1.8% | -0.66% | 0.33%
10 | CCn1c(C)cc(C=C2SC(=Nc3ccccc3)NC2=O)c1C | 6.88% | 4.18% | 2.93%
11 | CC(C)CC(=O)N1CCNC[C@@H]1C(=O)NC1CC1 | 1.66% | 1.41% | -0.37%
12 | COc1ccc(Cc2nc3c(n2C(C)=O)SC(c2ccc(Cl)c(Cl)c2)=NN3C(C)=O)cc1 | 0.08% | 5.48% | 5.39%
13 | CCOc1ccccc1C1CCN(CCCCNC(=O)c2ccc(NC(=O)c3ccc(Cl)cc3)cc2)CC1 | 10.6% | 7.51% | 10.8%
14 | CC(C)C(=O)NC(c1cccs1)c1cc(Cl)c2cccnc2c1O (stereo not given) | 1.65% | 1.13% | -0.45%
15 | O=C(Cn1cc(C(F)(F)F)cc(Cl)c1=O)N1CCN(S(=O)(=O)c2ccc(Cl)cc2)CC1 | 2.2% | 1.76% | -0.25%
16 | Fc1cccc(C=NN=c2cc[nH]c3ccccc23)c1 | 9.03% | 6.41% | 6.88%
17 | CC(C)Nc1cc(C(=O)N[C@@H](Cc2ccccc2)[C@H](O)CNC(C)(C)c2cccc(C(F)(F)F)c2)cc(N2CCCCS2(=O)=O)c1 | 1.42% | 2.46% | 0.9%
18 | Oc1ccc2[nH]c(-c3cccs3)nc2c1CN1CCC(O)(c2ccccc2)CC1 | 10.6% | 5.23% | 9.03%
19 | COc1cc(NCCCNC(=O)c2cc3c(Cl)cc(Cl)cc3[nH]2)nc2ccccc12 | 2.04% | 6.51% | 0.77%
20 | O=C(Nc1ccc(-c2cccc(-c3nc4ccccc4[nH]3)c2)cc1)Nc1ccc2c(c1)OCO2 | 1.87% | 2.62% | 0.58%
21 | O=C(/C=C/c1ccc(Cl)c(Cl)c1)N1CCCC(CCCN2CCC(c3c[nH]c4ccccc34)CC2)C1 (stereo not given) | 4.23% | 3.51% | -0.35%
22 | FC(F)(F)c1cccc2c(NN=Cc3ccccc3)ccnc12 | 2.7% | 2.21% | 1.42%
23 | COc1ccc2nc3cc(Cl)ccc3c(NCc3ccccc3)c2c1 | 2.39% | 2.92% | -0.49%
24 | Cc1onc(-c2ccccc2)c1C(=O)Nc1nc(-c2ccccn2)nc2ccsc12 | 2.38% | 1.96% | 0.03%
25 | N#Cc1ccc(-c2cnc3ccc(NCc4ccc(S(N)(=O)=O)cc4)nn23)cc1 | 2.42% | 1.16% | 0.38%
26 | COc1ccc(CNCc2ccsc2)cc1-c1ccc(S(=O)(=O)NCCN2CCCC2)c(C)c1 | -0.35% | -1.19% | -4.07%
27 | FC(F)(F)c1ccc2[nH]c(-c3cccc(-c4ccc(CNCCc5ccncc5)cc4)c3)nc2c1 | 1.9% | 0.52% | -0.21%
28 | Cc1cccc2nc(-c3ccc(-c4ccc(CN5CC(C)OC(C)C5)cc4)cc3)[nH]c12 (stereo not given) | 4.48% | 3.58% | 0.01%

Row | SMILES | inhibition [1] | inhibition [2] | inhibition [3]
29 | CC(C)CNCc1cccc(-c2cccc(CN(CCCN3CCN(C)CC3)C(=O)CCC3CCCC3)c2)c1 | 4.42% | 3.07% | 4.38%
30 | CCCC1(NC[C@@H](O)[C@H](Cc2ccccc2)NC(=O)c2cc(NCC)cc(N3CCCCS3(=O)=O)c2)CC1 | 1.58% | 1.33% | -0.73%
31 | COc1ccc2c(=O)c(-c3ccc(OC(F)(F)F)cc3)c(C)[nH]c2c1 | -0.72% | 1.76% | 1.81%
32 | COc1ccc(CNCc2ccc(-c3ccc(-c4nc5cc(C(F)(F)F)ccc5[nH]4)s3)cc2)cc1 | 3.27% | 1.92% | 2.4%
33 | CCn1c(-c2ccccc2)cc2nnc3ccccc3c21 | 6.68% | 5.32% | 5.02%
34 | CNC(=O)c1cc(Nc2nnc(-c3ccc(C)c(S(=O)(=O)NC4CCCCC4)c3)c3ccccc23)ccc1OC | 4% | 3.11% | 4.93%
35 | FC(F)(F)c1ccc2[nH]c(-c3ccc(-c4cccc(CNCc5cnn(-c6ccccc6)n5)c4)cc3)nc2c1 | 2.04% | 1.86% | -0.02%
36 | CC(Oc1ccc(Cl)cc1)C(=O)Nc1cc(C(F)(F)F)ccc1-n1cncn1 (stereo not given) | 2.69% | 3.5% | 3.88%
37 | O=C(Nc1cccc(CN2CCCN(Cc3cccnc3)CC2)c1)c1ccc(Cl)c(Cl)c1 | 5.01% | 4.16% | 5.38%
38 | Cc1cc(N2CCN(C(=O)OC(C)(C)C)CC2)ccc1N | 6.77% | 8.78% | 7.39%
39 | COc1c(CCNCCCCNCCc2cc(Cl)c3ccccc3c2OC)cc(Cl)c2ccccc12 | 102% | 100% | 105%
40 | CCC(C(=O)Nc1cc(=O)[nH]c2nc(-c3ccco3)nn12)c1ccccc1 (stereo not given) | 0.95% | 1.55% | 1.71%
41 | COc1ccc2nc(-c3ccc(C(=O)NCCCN4CCN(c5cc(Cl)ccc5OC)CC4)cc3OC)[nH]c2c1 | 2.79% | 1.93% | 3.01%
42 | CCCc1ccccc1Nc1nc(C)cc(N(CC)CCCN2CCCCC2)n1 | 5.33% | 5.19% | 5.53%
43 | S=C(NN=Cc1ccccn1)NC1CC2C=CC1C2 (stereo not given) | 10% | 13.6% | -1.49%
44 | CC(=O)NCCCCC1NC2(C(=O)N(Cc3ccc(C(C)(C)C)cc3)c3ccccc32)C2C(=O)N(C3CCCCC3)C(=O)C12 (stereo not given) | -1.24% | -3.01% | -0.43%
45 | Cc1cc(NC(=O)c2sc3ccccc3c2O)no1 | 2.41% | 1.84% | 0.64%
46 | CCOC(=O)c1ccc(N(CCCN(CCCN(c2ccc(C(=O)OCC)cc2)S(=O)(=O)c2ccc(C)cc2)CCc2ccc(O)cc2)S(=O)(=O)c2ccc(C)cc2)cc1 | 2.89% | 2.43% | 1.65%
47 | COc1ccccc1CCNc1ncnc2c1[nH]c1ccc(F)cc12 | 4.25% | 12.9% | 10.1%
48 | CN(C)CCN(Cc1ccccc1-c1ccc(CNCCc2ccccc2)cc1)C(=O)NC1CCCCC1 | 3.67% | 3.66% | 0.85%
49 | CN1CCCN(c2ccnc3cc4c(cc23)N(C(=O)c2ccc(C(F)(F)F)cc2)CC4)CC1 | 5.22% | 5.41% | 7.79%
50 | CCNc1cc(C(=O)N[C@@H](Cc2ccccc2)[C@H](O)CNC2(Cc3cccc(Cl)c3)CCC2)cc(N2CCCCS2(=O)=O)c1 | -0.69% | 0.65% | 2.93%
51 | CC(CN(C)C)C(=O)Nc1cccc(-c2ccc(-c3nc4ccccc4[nH]3)s2)c1 (stereo not given) | 9.63% | 9.45% | 3.78%
52 | Cc1cccc(Cn2c(C(N)=O)nn(-c3ccc([N+](=O)[O-])cc3C#N)c2=S)c1 | 11.5% | 11.7% | 11.7%
53 | O=C(O)c1ccc(NC(=O)C2CC(=O)N(Cc3ccc(Cl)cc3)C(=Nc3ccc(Cl)cc3)S2)cc1 (stereo not given) | 2.23% | 2.86% | 1.01%
54 | COc1ccc(CCn2c(=N)c(C(=O)NC3CCCC3)cc3c(=O)n4ccccc4nc32)cc1 | 7.26% | 9.43% | 5.98%
55 | CCOC(=O)C(C(=O)OCC)c1nc(C)ns1 | -1.35% | 0.58% | 0.53%
